According to PubChem BioAssay AID463173 (ICCB-Longwood Screening Facility, Harvard Medical School, 2010):
The whole screen tested about 52,000 compounds, of which about 4,300 (8.3%) were called active. No stated cut-off is given here; in the data, active means survival mostly below about 52% (no sharp cut-off); inactive means mostly above about 56%. The full list was thinned out, with actives kept by preference.

The compounds below were run on DeltatarO mutant (assay: growth inhibition of S. aureus wild type versus tarO mutant, primary screen, teichoic acid synthesis inhibitors, RN4220, OD600 (AID 463173)). Settings: OD600, 18 h, hits give low values, screened at 18.75 µg/mL (by protocol).

SMILES	survival
Cc1ccc(/C=C/c2onc(C)c2S(=O)(=O)N2CCC(C(=O)NCc3ccc(OC(C)C)cc3)CC2)cc1	69% (inactive)
CCOc1ccc(S(=O)(=O)N2CCN(c3ccc(Cl)c(Cl)c3)CC2)c2ccccc12	168% (inactive)
CCc1nn2c(=O)cc(COC(=O)c3ccccc3NC(=O)COc3ccc(C)c(C)c3)nc2s1	87% (inactive)
COc1cccc(N2CC(NC(=O)c3ccc(S(=O)(=O)N4CCOCC4)cc3)CC2=O)c1 (stereo not given)	117% (inactive)
Cc1ccc(-n2c(=O)c3oc4ccccc4c3n(CC(=O)Nc3ccc(F)c(Cl)c3)c2=O)cc1C	65% (inactive)
COc1cccc(CNc2sc3c(c2C(=O)Nc2ccc(OC)cc2OC)CCC3)c1	99% (inactive)
Cc1cccc(N2CCN(c3ncnc4c3nc3n4CCCCC3)CC2)c1C	95% (inactive)
CCC1CN(S(=O)(=O)c2cc(-c3cc(C)no3)ccc2OC)c2cc(Cl)ccc2O1 (stereo not given)	62% (inactive)
Cc1ccc(C)c(N2CCN(C(c3ccc(F)cc3)c3nnc(-c4ccccc4)o3)CC2)c1 (stereo not given)	16% (active)
Cc1ccc2oc(C(=O)Nc3cccc(-c4nc5ccccc5s4)c3)c(C)c2c1	55% (inactive)
O=C(NCCc1ccccc1)c1ccc2c(c1)N(Cc1ccc(Cl)cc1)C(=O)c1ccccc1S2(=O)=O	89% (inactive)
O=C(c1cccc(Cl)c1)n1nc(-c2cccnc2)nc1NCc1ccccc1	53% (inactive)
COc1cc2ccccc2cc1C(=O)Nc1cc(-c2nc3ccccc3o2)ccc1C	111% (inactive)
O=C(Nc1ccc(F)cc1F)C1CCN(C(=O)c2cnn(-c3ccccc3)c2-n2cccc2)CC1	106% (inactive)
Cc1ccc(CNC(=O)c2nn(-c3ccc(Cl)cc3)nc2CO)cc1	94% (inactive)
CCc1cccc(C)c1NC(=O)CCCn1nc(C)c2sc3ccccc3c2c1=O	86% (inactive)
COc1ccc2c(c1)c1c(c(=O)n(-c3cc(Cl)ccc3C)c(=O)n1CC(=O)N1CCCC1)n2C	83% (inactive)
COc1ccc(OC)c(S(=O)(=O)N2CCC(c3ccncc3)CC2)c1	122% (inactive)
Cc1cc(F)ccc1NC(=O)CS(=O)(=O)c1cccc2nsnc12	77% (inactive)
O=C(CSc1oc(-c2ccccc2)nc1S(=O)(=O)c1ccc(Cl)cc1)c1ccccc1	44% (active)

SMILES	survival
Cc1ccc(C(c2sc3nc(-c4ccco4)nn3c2O)N2CCC3(CC2)OCCO3)cc1 (stereo not given)	78% (inactive)
O=C(CCn1nnc2ccccc21)N1CCC(O)(c2cccc(F)c2)CC1	81% (inactive)
CC(=O)c1ccc(NC(=O)CCSc2nc(-c3ccco3)cc(C(F)(F)F)n2)cc1	46% (inactive)
CCOC(=O)c1cc(-c2ccccc2)n(-c2cccc(C(=O)Nc3cc(OC)cc(OC)c3)c2)c1C	81% (inactive)
N#Cc1cc(C#N)c(SCC(N)=O)nc1N	72% (inactive)
Cc1cccc(C)c1NC(=O)c1oc2c(c1C)-c1nn(Cc3ccccc3)cc1CC2	23% (active)
CCCn1c(N2CCN(C(=O)Nc3ccc(OC)cc3)CC2)nc2ccccc21	104% (inactive)
CCCCN1C(=O)C(O)(CC(=O)c2ccc(C)cc2C)c2cc(Br)ccc21 (stereo not given)	11% (active)
Cc1ccc(C)c(N2CCN(S(=O)(=O)c3ccc(F)c(C(=O)Nc4ccc(Cl)cc4Cl)c3)CC2)c1	96% (inactive)
Cc1c(C(=O)N(C)C)sc2c1c(=O)n(-c1ccc(Cl)c(Cl)c1)c(=O)n2CC(=O)Nc1cccc(C(F)(F)F)c1	46% (active)
CC(NC(=O)CCn1c(=O)c2cccn2c2ccc(F)cc21)c1ccccc1 (stereo not given)	59% (inactive)
CCOC(=O)C1CCN(C(=O)Cn2c(=O)oc3cc(S(=O)(=O)N4CCC(C)CC4)ccc32)CC1	133% (inactive)
CC1=CCC(C(=O)Nc2nc3ccccc3s2)C(C(=O)O)C1 (stereo not given)	49% (inactive)
COc1ccc(NC(=O)c2c(N)c(C(=O)c3ccc(C)cc3)n3ccccc23)cc1OC	82% (inactive)
COc1ccc(-c2noc(CNC(=O)COc3cccc(C)c3C)n2)cc1	51% (inactive)
Cc1ccccc1Nc1c(-c2ccco2)nc2c(C)cccn12	25% (active)
COc1ccc(CCNC(=O)CN2C(=O)COc3ccccc32)cc1OC	126% (inactive)
Cc1ccccc1-c1noc(-c2cc3ccccc3oc2=O)n1	85% (inactive)
COc1ccc(CNC(=O)Cn2c(=O)nc(-c3ccccc3)c3ccccc32)cc1OC	89% (inactive)
CCN(CC)c1cc(C)c2cc(NC(=O)c3cccc(OC)c3)ccc2n1	40% (inactive)

SMILES	survival
Cc1ccc2nc(Cl)c3cc(C(=O)NCCCN(C)Cc4ccccc4)sc3c2c1	-9% (active)
Cc1cc(-n2c(C)nc3ccccc3c2=O)ccc1NC(=O)c1ccc(C)c([N+](=O)[O-])c1	37% (active)
COC(=O)c1sc(-c2ccccc2)cc1NC(=O)c1cccc(Cl)c1	34% (active)
Cc1nnc(SCc2cc(=O)c3ccccc3[nH]2)s1	125% (inactive)
CCOC(=O)c1ccn(-c2nc(-c3cccc(OC)c3)cc(C(F)(F)F)n2)n1	18% (active)
Cc1ccc(CNC(C)c2ccccc2)s1 (stereo not given)	75% (inactive)
O=C(Cc1ccccc1)Nc1sc2c(c1C(=O)Nc1ccc(Br)cc1)CCC2	55% (inactive)
CCN(CC)CCSc1nc2ccc(OC)cc2[nH]1	70% (active)
COc1cccc(CNC(=O)Cn2nc(N3CCN(c4ccccc4OC)CC3)ccc2=O)c1	86% (inactive)
COc1ccc(OC)c(NC(=O)CSc2cn(CC(=O)N3CCCCCC3)c3ccccc23)c1	85% (inactive)
Cc1ccc(C)c(CN2C(=O)CSc3ccc(C(=O)NCCc4ccc(Cl)cc4)cc32)c1	49% (inactive)
CCOC(=O)c1c(NC(=O)c2noc3c2CC(C(C)(C)C)CC3)sc2c1CCCC2 (stereo not given)	66% (inactive)
Cc1oc(-c2cccc(Br)c2)nc1CN1CCC(C(=O)NCCc2ccc(Cl)cc2)CC1	76% (inactive)
CCOC(=O)C1(C)C=C(Nc2cccc(C(=O)O)c2)C(=O)N1c1ccccc1 (stereo not given)	73% (inactive)
Cn1c(=O)c2c(-c3ccccc3)n3c4ccccc4nc(-c4ccccc4)c3c2n(C)c1=O	82% (inactive)
Cc1cccc(NC(=O)Cn2nnc(C(=O)Nc3ccccc3Br)c2N)c1C	8% (active)
CCCCN(C)C(=O)C1CCCN(c2ncnc3onc(C)c23)C1 (stereo not given)	113% (inactive)
CCOC(=O)c1ccccc1NC(=O)c1nn(C)c2c1COc1ccccc1-2	59% (inactive)
CCOC(=O)c1cc(-c2ccc(F)cc2)n(CC(=O)NCc2ccc(OC)cc2)c1C	75% (inactive)
COc1ccc(OC)c(CCNC(=O)c2cnn(-c3ccccc3)c2C2CCN(C(=O)OC(C)(C)C)CC2)c1	73% (inactive)
